Only some compounds are listed: those with a hit (about 1.8% of all), similar ones and a draw of the others.
VLA-4 inh: inhibition in a human VLA-4 binding assay | inhibition, % (about 7 µM as worked out from the volumes in the protocol) | 330,000 tested, 0.2% active | VLA-4 expressing cells, ligand binding flow cytometry | AID 2557; in the data active = inhibition above about 50%
A3A deaminase: blocks human APOBEC3A ssDNA deamination; P31941; inhibition, % at 20 µM; recombinant A3A, FAM/TAMRA ssDNA deamination fluorescence; 330,000 tested, 0.41% active; AID 493011;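 active = at least 40% inhibition at 20 µM here, with at most 30% in a related deaminase screen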;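 note: plate controls were A3A with DMSO for no effect and wells lacking A3A enzyme for full effect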
beta cell repl: induces beta-cell replication in MIN6 cells; MIN6 cells proliferation, ATPlite luminescence, 48 h; cells starved in 0.2% serum; 100% = growth in 10% serum; proliferation, % at 10 µM; 330,000 tested, 0.29% active; AID 2380;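 active = compounds whose signal lies at least 3.5 SD above the mean of all wells on their plate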;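 note: 0% = DMSO-treated cells in low-serum medium and 100% = 10% serum control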
CendR NRP1 mod: modulators of CendR peptide binding to human neuropilin-1. O14786. FAM-RPARPAR peptide binding to NRP-1, fluorescence polarization. inhibition, % at 25 µM. 360,000 tested, 0.85% active;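 active = inhibition or corrected inhibition above about 18%, plus a signal ratio from 0.5 to 1.5, limit read from the data, passing the limit was not always enough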
APOBEC3G inh: blocks human APOBEC3G single-stranded DNA deamination; AID 493012; recombinant A3G, ssDNA deamination FAM/TAMRA fluorescence; 330,000 tested, 0.28% active; inhibition, % at 20 µM; Q9HC16;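 active = inhibition of at least 40% at 20 µM, with no more than 30% in the related APOBEC3A deaminase screen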;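 note: plate controls were DMSO wells with A3G for no effect and wells lacking A3G enzyme for full effect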
A3G conf: confirmation of human APOBEC3G DNA deaminase inhibitors | 890 tested, 72% active | recombinant A3G ssDNA deaminase, UDG/FAM-TAMRA fluorescence | shares compounds with APOBEC3G inh | AID 493152 | inhibition, % at 20 µM;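 active = inhibition reaching a set limit in any replicate at 20 µM, the limit being 80% of the first screen's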
UDG A3G counter: inhibits E. coli UDG, flagging false APOBEC3G inhibitors | shares compounds with APOBEC3G inh | UDG counterscreen, FAM/TAMRA oligo fluorescence | inhibition, % at 20 µM | 710 tested, under 10 active | AID 504715;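 active = compounds giving 40% or more inhibition at 20 µM in any one of the three replicates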;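 note: plate controls were DMSO wells with UDG and oligo for no effect and DMSO wells lacking both for full effect; inhibitors lower the FAM signal released by uracil excision and alkaline cleavage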
Numbers without * were called inactive; · = not tested or not shown.

SMILES | VLA-4 inh | A3A deaminase | beta cell repl | CendR NRP1 mod | APOBEC3G inh | A3G conf | UDG A3G counter
O=c1[nH]c(O)c(N=Nc2ccc([N+](=O)[O-])cc2)c(=O)[nH]1 | -4.1 | 3.2 | 2.4 | -2.5 | -3.0 | · | ·
COc1cc2c(cc1OC)-c1c3c(cc4c1[C@@H](C2)N(C)CC4)OCO3 | -8.9 | 25.9 | -6.8 | 8.6 | 45.5* | 23.9 | ·
Oc1ccc2c3c1O[C@H]1[C@@H](O)CC[C@@]4(O)[C@@H](C2)N(CC2CCC2)CC[C@]314 | 15.4 | -0.6 | 0.9 | -18.3 | -6.6 | · | ·
CCn1c(NN=O)nc2ccccc21 | -12.9 | -0.5 | -6.6 | -1.3 | 58.4* | 14.4 | -0.7
CCOC(=O)CC1c2ccccc2-n2nncc2CN1Cc1ccc(OC)cc1 (stereo not drawn) | · | · | · | 13.3 | · | · | ·
C/C(=N\NC(=O)c1ccccc1)c1c(O)n(Cc2ccccc2)c(=O)[nH]c1=O | 7.2 | 0.9 | 2.4 | -8.8 | -6.2 | · | ·
Nc1c2c(nc3ccccc13)CCN(Cc1ccccc1)C2 | -41.7 | -4.2 | 1.3 | 68.4 | -8.3 | · | ·
Nc1cc2nc3ccccc3nc2cc1N | -8.3 | 17.6 | -2.1 | 60.4 | 48.4* | 25.2* | 0.2
O=C1C2CCCN2C(c2cccs2)N1c1ccccn1 (stereo not drawn) | 2.5 | -0.4 | 0.8 | -0.6 | 88.9* | 15.8 | -3.2
NC(N)=Nc1ccc2[nH]c3c(c2c1)C[C@@]1(O)[C@H]2Cc4ccc(O)c5c4[C@@]1(CCN2CC1CC1)[C@H]3O5 | 47.9 | 15.8 | -6.6 | 8.3 | 83.9* | 96.8* | -1.4
C/C(=N\Nc1cccc2ccccc12)c1c(O)n(Cc2ccccc2)c(=O)[nH]c1=O | -0.8 | -6.8 | -6.3 | -72.9 | 41.5* | 15.6 | -5.1
COC(=O)C1=C(c2ccc(F)cc2OCc2ccccc2)C[C@@H]2CC[C@H]1N2C(=O)NCCc1ccc(F)cc1 | 17.8 | -1.7 | -7.2 | -1.8 | -6.9 | · | ·
